Most compounds without a hit are left out; they make up all but 2.3% or so of the library.
Nrf2 activator: Nrf2 pathway activation; AREc32 ARE-luciferase reporter (MCF7-derived line), luminescence, 24 h; Potency, µM (top dose mostly 46.1 µM), for inactives: at the top dose activation, most hits filed as activators; 410,000 tested, 0.31% active; AID 624171; further: potency means the concentration at half of the fitted maximal effect; % of control where 0% means no effect; nearly all actives have a fitted effect of over 65% in size
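Luminescent ARE reporter assay in AREc32_Fluc cells: overnight plating at 37 deg C, 24 hr compound incubation, Steady-Glo added, 30 min RT before reading.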
A549 viability: kills or reduces viability of A549 cells in Nrf2 counter-screen; Potency, µM (titrated, usually from 46 µM), for inactives: top-dose activity change, negative = cytotoxicity, usual class: inhibitors; 390,000 tested, 0.16% active; A549 ARE-Fluc cells, CellTiter-Fluor viability, 18-24 h; further: potency means the concentration at half of the fitted maximal effect; on the % scale 0 is the no-effect control and ±100 the full control effect
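A549 ARE-Fluc cells in 5% FBS OPTI-MEM, 5000 cells/well, rested 2 h then exposed to compounds in concentration-response for 18-24 h at 37 °C. Viability by CellTiter-Fluor fluorescence (Ex 405/Em 525) after 30 min; luciferase luminescence (BugLite, 15 min, RT) read afterwards.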
Giardia kill: Giardia lamblia killing; Giardia lamblia trophozoite viability; 340,000 tested, 0.15% active; activity change, % at 7.66 µM, hits read low; in the data active means activity change below about -80%; inconclusive means between about -30% and that limit;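 further: parasites exposed to compound for two days anaerobically before the ATP read; on the % scale 0 is the no-effect control and ±100 the full control effect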
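Giardia lamblia trophozoites (100 cells/well) were incubated with compounds for 48 h at 37 deg C under anaerobic conditions. Viability was read as ATP content by one-step luminescence after 15-30 min at room temperature.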
Apoferritin bind: candidate novel general anesthetic via apoferritin binding | P02791 | apoferritin/1-aminoanthracene competitive binding, fluorescence | Potency, µM (titrated, usually from 77.5 µM), inactives show at the highest dose activity change, negative = displacement, most hits filed as inhibitors | 350,000 tested, 0.074% active | AID 485281; further: potency means the concentration at half of the fitted maximal effect; on the % scale 0 is the no-effect control and ±100 the full control effect; nearly all actives have a fitted effect of over 20% in size
Target sequence (P02791 2-175 limits assumed): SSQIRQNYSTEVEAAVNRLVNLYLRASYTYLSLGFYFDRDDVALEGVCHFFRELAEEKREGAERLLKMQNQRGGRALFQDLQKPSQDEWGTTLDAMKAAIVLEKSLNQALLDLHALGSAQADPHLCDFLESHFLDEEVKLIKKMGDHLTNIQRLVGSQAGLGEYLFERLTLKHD
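Horse-spleen apoferritin (10 uM) in 50% saturated 1-aminoanthracene in PBS was incubated 10 min at room temperature with compound. Fluorescence (ex 380, em 535 nm) was normalized to free and bound 1-AMA, with concentration-response fitted by a four-parameter Hill equation.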
Nrf2 block: inhibitors of Nrf2 signaling; A549 ARE-Fluc reporter, luciferase luminescence, 18-24 h; Potency, µM (series often up to 46 µM), without a hit: top-dose activity change, negative = inhibition, most hits filed as inhibitors; 360,000 tested, 2.1% active; AID 504444; further: potency means the concentration at half of the fitted maximal effect; on the % scale 0 is the no-effect control and ±100 the full control effect; nearly all actives have a fitted effect of over 60% in size
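Quantitative HTS in A549 cells stably bearing an antioxidant response element-firefly luciferase construct. Inhibition of Nrf2-driven transcription was scored by luminescence after 18-24 h of compound exposure at 37 °C.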
IDH1 R132H inh: blocks human mutant IDH1 R132H enzyme; O75874; IDH1-R132H enzyme, NADPH consumption, diaphorase/resazurin fluorescence; Potency, µM (top dose mostly 76.6 µM), inactives show at the top dose activity change, negative = inhibition, hits mostly inhibitors; 390,000 tested, 0.093% active; AID 602179; further: potency means the concentration at half of the fitted maximal effect; on the % scale 0 is the no-effect control and ±100 the full control effect; nearly all actives have a fitted effect of over 65% in size
Target sequence (O75874 whole entry R132H, stated change not applied): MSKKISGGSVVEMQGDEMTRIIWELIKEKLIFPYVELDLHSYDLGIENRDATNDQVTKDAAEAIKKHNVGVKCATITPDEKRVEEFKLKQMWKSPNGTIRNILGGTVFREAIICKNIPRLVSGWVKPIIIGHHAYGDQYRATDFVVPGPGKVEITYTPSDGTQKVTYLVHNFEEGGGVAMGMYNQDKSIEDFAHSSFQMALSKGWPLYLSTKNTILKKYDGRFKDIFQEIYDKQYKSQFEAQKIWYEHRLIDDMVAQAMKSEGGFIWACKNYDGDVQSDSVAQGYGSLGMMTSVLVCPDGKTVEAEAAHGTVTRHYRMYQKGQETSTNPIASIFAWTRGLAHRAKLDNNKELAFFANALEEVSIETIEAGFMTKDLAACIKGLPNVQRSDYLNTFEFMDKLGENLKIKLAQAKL
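IDH1-R132H (0.5 ug/mL dispensed) in pH 7.5 Tris buffer was preincubated 30 min with compound, then given a substrate mix of 0.016 mM NADPH and 2 mM alpha-KG for 80 min at room temperature; remaining NADPH was read by diaphorase/resazurin fluorescence.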
* = called active by the depositor. Unless noted, the call rests on the fitted dose curve; in most records, active means well fitted curve in the direction sought with a large enough effect; inconclusive means small, poorly fitted or top-dose-only effect, or another doubt; inactive means no such curve, though single readings can be large; an effect the other way counts as inactive or inconclusive.

COc1ccc(-c2cc3ccc(O)c(CN4CCOCC4)c3oc2=O)cc1OC was read as Nrf2 activator 3%, A549 viability 19%, Apoferritin bind 32% and IDH1 R132H inh 0%.
C#CC(=O)N(c1cccc(OC)c1)C(C(=O)NC1CCCC1)c1cccs1 (configuration not stated) was read as Nrf2 activator -2%, A549 viability -15%, Giardia kill 3, Apoferritin bind -7%, Nrf2 block 16µM* and IDH1 R132H inh -12%.
`O=C1CC(c2ccco2)CC2=C1C(c1cccnc1)n1nc(C(F)(F)F)nc1N2` (configuration not stated) gave A549 viability -3%, Giardia kill 3 and Nrf2 block -15%.
`CCN(CC)S(=O)(=O)c1ccc2c(c1)N(CC(=O)N1CCN(c3ccc(OC)cc3)CC1)C(=O)CO2` gave Nrf2 activator 0%, A549 viability -12%, Apoferritin bind -14% and IDH1 R132H inh 43%.
CCN(CC)S(=O)(=O)c1ccc2c(c1)N(CC(=O)Nc1ccc(F)cc1F)C(=O)C1CCCN21 (configuration not stated) was read as Nrf2 activator -1%, A549 viability 6%, Apoferritin bind -19%, Nrf2 block inconclusive and IDH1 R132H inh 0%.
For CCC(=O)N1CCc2cc(S(=O)(=O)NCCC(=O)Nc3ccc(OC)c(OC)c3)ccc21 the results were Nrf2 activator 0%, A549 viability 15%, Apoferritin bind -7%, Nrf2 block 11% and IDH1 R132H inh 11%.
For Cc1cc(C)nc(SCCC(=O)Nc2cccc3ccccc23)n1 the results were Nrf2 activator 0%, A549 viability -10%, Giardia kill -2, Apoferritin bind -11%, Nrf2 block -23% and IDH1 R132H inh 2%.
Screening O=C(c1[nH]c(C(F)(F)F)nc1-c1ccccc1)N1CCN(c2ccc(C(F)(F)F)cn2)CC1 returned Nrf2 activator 1%.
For CC(C)C[C@@H](N)C(=O)O the results were Apoferritin bind -4%.
For COc1ccc(C2c3[nH]c4ccc(OC)cc4c3CCN2C(=O)Nc2ccccc2)cc1 (configuration not stated) the results were Nrf2 activator 0%, A549 viability inconclusive, Apoferritin bind 31%, Nrf2 block 15µM* and IDH1 R132H inh 9%.
Cc1cc(C)cc(CSCC(=O)N/N=C/c2ccc(OCC(=O)NCc3ccco3)cc2)c1 was read as Nrf2 activator 4%, A549 viability -15%, Giardia kill -14, Apoferritin bind -22%, Nrf2 block 15µM* and IDH1 R132H inh 0%.
Screening Cc1cccc(N(C(=O)CNC(=O)c2ccco2)C(C(=O)NC2CCCCC2)c2cccnc2)c1 (configuration not stated) returned Nrf2 activator 3%, A549 viability 3%, Giardia kill -4, Apoferritin bind -4%, Nrf2 block -2% and IDH1 R132H inh 13%.
`COc1ccc(Cl)cc1C(=O)O/N=C(\N)c1ccc(Cl)cc1` gave Nrf2 activator 7.9µM*, A549 viability 4%, Giardia kill 10, Apoferritin bind -12%, Nrf2 block inconclusive and IDH1 R132H inh 7%.
`COC(=O)C1=C(C)NC(C)=C(C(=O)OCC(C)C)C1c1ccccc1[N+](=O)[O-]` (configuration not stated) gave Nrf2 activator 3%, A549 viability -10%, Giardia kill 18, Nrf2 block 16µM* and IDH1 R132H inh 0%.
Screening CC(=O)Nc1ccc(CN(C)c2c(C)nc3ccc(C(=O)NCCCN4CCCC4=O)cn23)cc1 returned Nrf2 activator 0%.
For Cc1csc2nc(NC(=O)c3ccccc3)sc(=O)c12 the results were Nrf2 activator 3.2µM*, A549 viability -1%, Giardia kill -5, Apoferritin bind 2%, Nrf2 block inconclusive and IDH1 R132H inh 3%.
`N#Cc1cccc(NC(=O)CSc2ccc3c4c(cccc24)C(=O)c2ccccc2-3)c1` gave Nrf2 activator inconclusive, A549 viability 26µM*, Giardia kill -29, Apoferritin bind 76%, Nrf2 block inconclusive and IDH1 R132H inh -2%.
Screening O=C(Nc1ccc(S(=O)(=O)N2CCOCC2)cc1)c1ccc([N+](=O)[O-])s1 returned Nrf2 activator inconclusive, A549 viability -10%, Giardia kill inconclusive, Nrf2 block -5% and IDH1 R132H inh -4%.
For CN(C)S(=O)(=O)c1cccc(NC(=O)Cc2ccc(-c3ccccc3)cc2)c1 the results were Nrf2 activator 3%, A549 viability inconclusive, Giardia kill 8, Apoferritin bind -19%, Nrf2 block 13µM* and IDH1 R132H inh 6%.
Screening CCN(CCO)c1ccc(N=Nc2cc(C)[nH]n2)cc1 returned Nrf2 activator -3%, A549 viability 9.2µM*, Giardia kill inconclusive, Apoferritin bind 1%, Nrf2 block inconclusive and IDH1 R132H inh 1%.
O=c1c2ccccc2nnn1Cc1ccccc1Cl was read as Nrf2 activator 0%, A549 viability -1%, Giardia kill -12, Apoferritin bind 14µM*, Nrf2 block -5% and IDH1 R132H inh -6%.
Screening COc1cc(/C=C(\C#N)c2nc3ccccc3[nH]2)ccc1OCc1cccc(C(F)(F)F)c1 returned Nrf2 activator 5%, A549 viability -1%, Apoferritin bind inconclusive and Nrf2 block inconclusive.
For Clc1ccc2[nH]cc(-c3nnnn3-c3ccc4ccccc4c3)c2c1 the results were Nrf2 activator 0%, A549 viability -27%, Giardia kill 11, Apoferritin bind -10%, Nrf2 block 18µM* and IDH1 R132H inh 8%.
Screening COc1ccc(-c2cc3ccccc3oc2=O)cc1NC(=O)c1ccc([N+](=O)[O-])o1 returned Nrf2 activator 6.3µM*, A549 viability -14%, Giardia kill -94*, Apoferritin bind -10%, Nrf2 block inconclusive and IDH1 R132H inh -2%.
`Cn1nnnc1Sc1ncnc2scc(-c3ccc(C(=O)OC(C)(C)C)cc3)c12` gave A549 viability -2% and Nrf2 block 10%.
Screening Cc1ccc(C(=O)NCC(=O)OC(C(=O)Nc2cc(C(F)(F)F)ccc2Cl)c2ccccc2)cc1 (configuration not stated) returned A549 viability -15% and Nrf2 block inconclusive.
`COc1ccccc1NC(=O)C1CCC(CNS(=O)(=O)c2ccc3c(c2)CC(C)N3C(C)=O)CC1` (configuration not stated) gave Nrf2 activator 0%, A549 viability -3%, Apoferritin bind -15%, Nrf2 block 18µM* and IDH1 R132H inh -5%.

Source: PubChem (National Center for Advancing Translational Sciences (NCATS))
